Out of some 5,500 compounds screened, about 2,000 (36%) were called active. Another 18% or so got no clear call; they are omitted. Cut-off read from the data, not from the text of the source: active = normalized growth mostly below about 0.91 (no sharp cut-off); inconclusive = no clear call, values can overlap the other calls; inactive = mostly above about 0.92. Some of the results follow.
Assay: chemical genetic growth profiling, strain panel (AID 1159580);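 note: tested at 20 µM; growth read once vehicle control cultures reached saturation at 30 °C; 1 = growth at the plate median or of vehicle wells; lower values mean less growth of the strain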
Settings: growth OD

Measured: normalized growth

COc1ccc2c(c1OC)C(=O)O[C@H]2[C@H]1c2cc3c(cc2CCN1C)OCO3
inactive: S. cerevisiae deletion strains, locus YJR075W, strain HOC1, active compounds read low 1 | S. cerevisiae deletion strains, locus YKL009W, strain mrt4, active compounds read low 1.03 | S. cerevisiae deletion strains, locus YKL068W, active compounds read low 1 | S. cerevisiae deletion strains, locus YKL085W, strain MDH1 (second series), active compounds read low 1 | S. cerevisiae deletion strains, locus YKL085W, strain MDH1, active compounds read low 1 | S. cerevisiae deletion strains, locus YKL160W, strain elf1, active compounds read low 0.994 | S. cerevisiae deletion strains, locus YKL190W, strain CNB1, active compounds read low 1 | S. cerevisiae deletion strains, locus YKR001C, strain vps1, active compounds read low 1.03 | S. cerevisiae deletion strains, locus YKR026C, strain gcn3, active compounds read low 1.01 | S. cerevisiae deletion strains, locus YKR091W, strain srl3, active compounds read low 0.99 | S. cerevisiae deletion strains, locus YLL001W, strain dnm1, active compounds read low 0.998 | S. cerevisiae deletion strains, locus YLL026W, active compounds read low 1 | S. cerevisiae deletion strains, locus YLL041C, strain sdh2, active compounds read low 1 | S. cerevisiae deletion strains, locus YLR027C, strain aat2, active compounds read low 1 | S. cerevisiae deletion strains, locus YLR039C, strain RIC1, active compounds read low 1.04 | S. cerevisiae deletion strains, locus YLR058C, strain SHM2, active compounds read low 1 | S. cerevisiae deletion strains, locus YLR102C, strain apc9, active compounds read low 1.01 | S. cerevisiae deletion strains, locus YLR113W, strain HOG1, active compounds read low 1.05 | S. cerevisiae deletion strains, locus YLR221C, strain rsa3, active compounds read low 0.998 | S. cerevisiae deletion strains, locus YLR258W, strain gsy2, active compounds read low 1.01 | S. cerevisiae deletion strains, locus YLR262C, strain YPT6 (second series), active compounds read low 1.01 | S. cerevisiae deletion strains, locus YLR262C, strain YPT6, active compounds read low 1.03 | S. cerevisiae deletion strains, locus YLR268W, strain sec22, active compounds read low 1.01 | S. cerevisiae deletion strains, locus YLR320W, strain mms22, active compounds read low 1 | S. cerevisiae deletion strains, locus YLR330W, strain CHS5, active compounds read low 1.01 | S. cerevisiae deletion strains, locus YLR342W, strain FKS1 (second series), active compounds read low 0.981 | S. cerevisiae deletion strains, locus YLR342W, strain FKS1, active compounds read low 0.996 | S. cerevisiae deletion strains, locus YLR357W, strain rsc2, active compounds read low 1.03 | S. cerevisiae deletion strains, locus YLR370C, strain arc18, active compounds read low 0.994 | S. cerevisiae deletion strains, locus YLR371W, strain rom2, active compounds read low 1.02 | S. cerevisiae deletion strains, locus YLR384C, strain iki3, active compounds read low 1 | S. cerevisiae deletion strains, locus YLR418C, strain cdc73, active compounds read low 1.03 | S. cerevisiae deletion strains, locus YML016C, strain PPZ1, active compounds read low 1 | S. cerevisiae deletion strains, locus YML032C, strain rad52, active compounds read low 1.01 | S. cerevisiae deletion strains, locus YML120C, strain ndi1, active compounds read low 0.987 | S. cerevisiae deletion strains, locus YML124C, strain tub3, active compounds read low 1.01 | S. cerevisiae deletion strains, locus YMR058W, strain fet3, active compounds read low 1 | S. cerevisiae deletion strains, locus YMR078C, strain ctf18, active compounds read low 1 | S. cerevisiae deletion strains, locus YMR125W, strain sto1, active compounds read low 0.991 | S. cerevisiae deletion strains, locus YMR129W, active compounds read low 0.998 | S. cerevisiae deletion strains, locus YMR205C, strain PFK2, active compounds read low 1 | S. cerevisiae deletion strains, locus YMR223W, strain ubp8, active compounds read low 1 | S. cerevisiae deletion strains, locus YMR231W, strain pep5, active compounds read low 0.999 | S. cerevisiae deletion strains, locus YMR263W, strain SAP30, active compounds read low 1 | S. cerevisiae deletion strains, locus YMR307W, strain GAS1, active compounds read low 1.05 | S. cerevisiae deletion strains, locus YNL067W, strain RPL9B, active compounds read low 0.979 | S. cerevisiae deletion strains, locus YNL071W, strain lat1, active compounds read low 0.994 | S. cerevisiae deletion strains, locus YNL128W, strain TEP1, active compounds read low 0.984 | S. cerevisiae deletion strains, locus YNL153C, strain GIM3, active compounds read low 1 | S. cerevisiae deletion strains, locus YNL183C, strain NPR1, active compounds read low 0.979 | S. cerevisiae deletion strains, locus YNL209W, strain ssb2, active compounds read low 1 | S. cerevisiae deletion strains, locus YNL233W, strain BNI4, active compounds read low 1.01 | S. cerevisiae deletion strains, locus YNL248C, strain rpa49, active compounds read low 0.988 | S. cerevisiae deletion strains, locus YNL250W, strain rad50, active compounds read low 1 | S. cerevisiae deletion strains, locus YNL271C, strain bni1, active compounds read low 1 | S. cerevisiae deletion strains, locus YNL298W, strain CLA4, active compounds read low 1.01 | S. cerevisiae deletion strains, locus YNL307C, strain MCK1, active compounds read low 1.01 | S. cerevisiae deletion strains, locus YNL322C, strain KRE1 (second series), active compounds read low 1.01 | S. cerevisiae deletion strains, locus YNL322C, strain KRE1, active compounds read low 1 | S. cerevisiae deletion strains, locus YNR049C, strain mso1, active compounds read low 0.995 | S. cerevisiae deletion strains, locus YNR052C, strain pop2, active compounds read low 0.999 | S. cerevisiae deletion strains, locus YOL006C, strain TOP1, active compounds read low 1.03 | S. cerevisiae deletion strains, locus YOL012C, strain htz1 0.872 | S. cerevisiae deletion strains, locus YOL147C, strain pex11, active compounds read low 1.01 | S. cerevisiae deletion strains, locus YOR001W, strain rrp6, active compounds read low 0.995 | S. cerevisiae deletion strains, locus YOR061W, strain CKA2, active compounds read low 1 | S. cerevisiae deletion strains, locus YOR069W, strain VPS5, active compounds read low 0.997 | S. cerevisiae deletion strains, locus YOR070C, strain gyp1, active compounds read low 0.995 | S. cerevisiae deletion strains, locus YOR080W, strain dia2, active compounds read low 1 | S. cerevisiae deletion strains, locus YOR083W, strain WHI5, active compounds read low 0.988 | S. cerevisiae deletion strains, locus YOR106W, strain vam3, active compounds read low 1.02 | S. cerevisiae deletion strains, locus YOR136W, strain idh2, active compounds read low 1 | S. cerevisiae deletion strains, locus YOR144C, strain elg1, active compounds read low 1.01 | S. cerevisiae deletion strains, locus YOR184W, strain ser1, active compounds read low 0.999 | S. cerevisiae deletion strains, locus YOR231W, strain MKK1, active compounds read low 1.06 | S. cerevisiae deletion strains, locus YOR265W, strain rbl2, active compounds read low 1 | S. cerevisiae deletion strains, locus YOR270C, strain vph1, active compounds read low 0.998 | S. cerevisiae deletion strains, locus YOR290C, strain snf2, active compounds read low 0.975 | S. cerevisiae deletion strains, locus YOR316C, strain cot1, active compounds read low 1 | S. cerevisiae deletion strains, locus YPL051W, strain arl3, active compounds read low 0.982 | S. cerevisiae deletion strains, locus YPL055C, strain LGE1, active compounds read low 0.986 | S. cerevisiae deletion strains, locus YPL078C, strain atp4, active compounds read low 0.996 | S. cerevisiae deletion strains, locus YPL106C, strain sse1, active compounds read low 0.982 | S. cerevisiae deletion strains, locus YPL240C, strain hsp82, active compounds read low 1 | S. cerevisiae deletion strains, locus YPL241C, strain CIN2, active compounds read low 0.997 | S. cerevisiae deletion strains, locus YPL256C, strain CLN2, active compounds read low 1.03 | S. cerevisiae deletion strains, locus YPR119W, strain clb2, active compounds read low 1.01 | S. cerevisiae deletion strains, locus YPR141C, strain kar3, active compounds read low 1.01 | S. cerevisiae deletion strains, locus YPR163C, strain tif3, active compounds read low 1.02 | S. cerevisiae deletion strains, locus YPR167C, strain met16, active compounds read low 1.01 | S. cerevisiae deletion strains, strain wtn01, active compounds read low 1.01 | S. cerevisiae strains, strain wild type, active compounds read low 0.982
